{"source": "PubChem BioAssay (Tox21)", "note": "Where “and” joins values, the source holds several entries; their conditions need not be identical. Equal entries are not always repeated. Some structures have more than one record in an assay (separate samples or runs), and their calls can disagree. Calls of active or inactive are those of the source. A call without a number means that no potency is given here. Calls follow the shape of the dose curve; as a rule, active = well fitted activation curve with a large enough effect in the repeat runs; inconclusive = weak or mixed curves; inactive = flat fitted curve, though single readings scatter. Starred links: 1 amine or outer side, 2 acyl side, 3 side chain; linkers in the order of their positions; H or OH if unused. Positions of bridges follow the written chain, without caps; N, C: chain ends. Non-standard residues stand in square brackets, D forms with d. Residues, ends and D or L forms follow the SMILES beside them. Chains are numbered I, II in the order given. Actinocin(9to1) = Cc1c2oc3c(C)ccc(C(=O)[*:1])c3nc-2c(C(=O)[*:2])c(N)c1=O; NMeV = CN[C@H](C(=O)O)C(C)C; Sar = CNCC(=O)O"}
{"assay": "Caspase-3/7 induction in CHO-K1 cells by small molecules, qHTS assay (AID 1346980); also: nearly all actives have a fitted effect of over 15% in size; also: potency is read from the fitted curve at half-maximal effect", "conditions": "CHO-K1 caspase-3/7 induction, Caspase-Glo luminescence, 17 h; series mostly up to 92.4 µM", "text": "National Center for Advancing Translational Sciences [NCATS]\nNIH Chemical Genomics Center [NCGC]\nU.S. Environmental Protection Agency [EPA]\nNational Institutes of Environmental Health Sciences [NIEHS]\nNational Toxicology Program [NTP]\nApoptosis is a process of programmed cell death and plays a central role in the development of multicellular organisms. It is a highly regulated process and induces cell death by activating caspases, which are the members of cysteine aspartic acid-specific protease (caspase) family. Caspases involved in apoptosis are classified by their mechanism of action as initiator caspases (caspase-2, -8, -9 and -10) and executioner caspases (caspase-3, -6, and -7). Inhibition of apoptosis results in number of cancers, autoimmune diseases, inflammatory diseases and viral infection. To identify small molecule compounds that induce apoptosis, a homogeneous, luminescent Caspase-Glo 3/7 assay was used. Wild type CHO-K1 cells were used to screen Tox21 libraries for identifying caspase-3/7 activity inducers.\nCHO-K1 cells were dispensed at 1,500 per well in 5uL of culture medium into white solid bottom 1536-well plates (Corning Life Sciences, Corning, NY) using a Multidrop Combi (Thermo Scientific, Waltham, MA) dispenser. The assay plates were incubated at 37 C and 5% CO2 for 5hr, and then 23nL of compounds dissolved in DMSO and positive control were transferred using a Pintool station (Wako, San Diego, CA). The assay plates were incubated at 37C and 5% CO2 for 17hr. For caspase-3/7 activity read, 4uL of Caspase-Glo 3/7 reagent (Promega Corporation, Madison, WI) was added to each well of the assay plates using Flying Reagent Dispenser (FRD, Aurora Discovery, San Diego, CA) and incubated the assay plates at room temperature for 30min. The luminescence signal was quantified using a ViewLux plate reader (Perkin Elmer, Shelton, CT)."}
{"smiles": "CO[Si](OC)(OC)c1ccccc1", "Potency": "inactive"}
{"smiles": "O=C(Nc1ccccc1SSc1ccccc1NC(=O)c1ccccc1)c1ccccc1", "Potency": "inactive"}
{"smiles": "COc1cc(C(=S)N2CCOCC2)ccc1O", "Potency": "inactive"}
{"smiles": "O=Nc1ccc(Nc2ccccc2)cc1", "Potency": "inactive"}
{"smiles": "O=C(O[C@@H]1Cc2c(O)cc(O)cc2O[C@@H]1c1cc(O)c(O)c(O)c1)c1cc(O)c(O)c(O)c1", "Potency": "inactive"}
{"smiles": "O=c1n(CC2CO2)c(=O)n(CC2CO2)c(=O)n1CC1CO1", "note": "(stereo not given)", "Potency": "inactive"}
{"smiles": "NCCO", "Potency": "inactive"}
{"smiles": "CC(C)(c1ccccc1)c1ccc(Nc2ccc(C(C)(C)c3ccccc3)cc2)cc1", "Potency": "inactive"}
{"smiles": "CC(=O)OCCOCCOCCOC(C)=O", "Potency": "inactive"}
{"smiles": "Cc1occc(=O)c1OC(=O)C(C)C", "Potency": "inactive"}
{"smiles": "C[N+]1([O-])CCOCC1", "Potency": "inactive"}
{"smiles": "CCCOC(=O)c1cc(O)c(O)c(O)c1", "Potency": "inactive"}
{"smiles": "NC(N)=NC(=O)Cc1c(Cl)cccc1Cl", "Potency": "inactive"}
{"smiles": "c1ccc2cc3c(ccc4ccccc43)cc2c1", "Potency": "inactive"}
{"smiles": "O=C(O)c1cccc(C(=O)O)c1", "Potency": "inactive"}
{"smiles": "NCCCCCC(=O)O", "Potency": "inactive"}
{"smiles": "O=C(O)c1cn(-c2ccc(F)cc2)c2cc(N3CCNCC3)c(F)cc2c1=O", "Potency": "inactive"}
{"smiles": "CC[C@H]1CN2CCc3cc(OC)c(OC)cc3[C@@H]2C[C@@H]1C[C@H]1NCCc2cc(OC)c(OC)cc21", "Potency": "30.7 µM (active) and inactive"}
{"smiles": "Cc1cccc2n[nH]nc12", "Potency": "inactive"}
{"smiles": "Nc1cc(Cl)c(-c2cc(Cl)c(N)cc2Cl)cc1Cl", "Potency": "inactive"}
{"smiles": "C=C(C)C1CC=C(C)C(OC(C)=O)C1", "note": "(stereo not given)", "Potency": "inactive"}
{"smiles": "Cc1c(O)cccc1C(=O)N[C@@H](CSc1ccccc1)[C@H](O)CN1C[C@H]2CCCC[C@H]2C[C@H]1C(=O)NC(C)(C)C", "Potency": "inactive"}
{"smiles": "CCC(C)(C)C(=O)O[C@H]1C[C@@H](C)C=C2C=C[C@H](C)[C@H](CC[C@@H]3C[C@@H](O)CC(=O)O3)[C@H]21", "Potency": "inactive"}
{"smiles": "CC(COc1ccccc1)N(CCCl)Cc1ccccc1", "note": "(stereo not given)", "Potency": "inactive"}
{"smiles": "CC1=CC(=O)c2ccccc2C1=O", "Potency": "inactive"}
{"smiles": "Cc1ccnc2c1NC(=O)c1cccnc1N2C1CC1", "Potency": "inactive"}
{"smiles": "C#CC(C)(CC)OC(=O)c1ccccc1C(=O)O", "note": "(stereo not given)", "Potency": "inactive"}
{"smiles": "Nc1ccc2cc3ccccc3cc2c1", "Potency": "inactive"}
{"smiles": "CCCNC(C)C(=O)Nc1ccccc1C", "note": "(stereo not given)", "Potency": "inactive"}
{"smiles": "O=C1Nc2ccccc2C1(c1ccc(O)cc1)c1ccc(O)cc1", "Potency": "inactive"}
{"smiles": "BrC1CCC(Br)C(Br)CCC(Br)C(Br)CCC1Br", "note": "(stereo not given)", "Potency": "60.9 µM (active)"}
{"smiles": "CC(C(O)c1ccc(O)cc1)N1CCC(Cc2ccccc2)CC1", "note": "(stereo not given)", "Potency": "inactive"}
{"smiles": "Cc1c2oc3c(C)ccc(C(=O)N[C@@H]4C(=O)N[C@H](C(C)C)C(=O)N5CCC[C@H]5C(=O)N(C)CC(=O)N(C)[C@@H](C(C)C)C(=O)O[C@@H]4C)c3nc-2c(C(=O)N[C@@H]2C(=O)N[C@H](C(C)C)C(=O)N3CCC[C@H]3C(=O)N(C)CC(=O)N(C)[C@@H](C(C)C)C(=O)O[C@@H]2C)c(N)c1=O", "note": "(I: T[dV]P[Sar][NMeV] / II: T[dV]P[Sar][NMeV]; ester I:1-I:C, II:1-II:C; linker I:N-II:N via Actinocin(9to1))", "Potency": "188 nM (active) and 335 nM (active)"}
{"smiles": "O=C(Cl)c1cccc(C(=O)Cl)c1", "Potency": "inactive"}
{"smiles": "NC12CC3CC(CC(C3)C1)C2", "Potency": "inactive"}
{"smiles": "CC(C)CCCCCCc1ccc(O)cc1", "Potency": "24.8 µM (active)"}
{"smiles": "O=S(=O)(O)c1ccc2nc(-c3ccccc3)[nH]c2c1", "Potency": "inactive"}
{"smiles": "CN1C(=O)c2ccc([N+](=O)[O-])cc2C1=O", "Potency": "inactive"}
{"smiles": "Cc1cccc([N+](=O)[O-])c1C(=O)O", "Potency": "inactive"}
{"smiles": "CCCCC(CC)COC(=O)CC(C(=O)OCC(CC)CCCC)S(=O)(=O)O", "note": "(stereo not given)", "Potency": "inactive"}
